# APEX1 inh – qHTS Assay for Inhibitors of the Human Apurinic/apyrimidinic Endonuclease 1 (APE1); actives 0.35% (n = 350,000); DNA repair nuclease/redox regulator APEX1 (Homo sapiens), P27695; recombinant APE1, TAMRA/BHQ-2 abasic DNA cleavage fluorescence; Potency, µM (titrated, usually from 65.8 µM), without a hit: at the highest dose activity change, negative = inhibition, actives largely listed as inhibitors;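 also: plate controls were vehicle for no effect and reference inhibitor for full effect; nearly all actives have a fitted effect of over 55% in size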
# Target sequence (P27695 whole entry, looked up): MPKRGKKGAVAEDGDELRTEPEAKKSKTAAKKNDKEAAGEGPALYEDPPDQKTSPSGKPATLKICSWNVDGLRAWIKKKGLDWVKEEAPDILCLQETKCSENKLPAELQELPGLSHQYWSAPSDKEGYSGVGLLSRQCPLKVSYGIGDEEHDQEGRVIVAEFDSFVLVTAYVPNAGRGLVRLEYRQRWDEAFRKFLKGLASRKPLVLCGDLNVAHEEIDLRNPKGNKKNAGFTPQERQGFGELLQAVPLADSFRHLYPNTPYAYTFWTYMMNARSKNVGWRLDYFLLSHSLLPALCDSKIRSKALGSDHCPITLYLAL
#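 Incision of a quenched TAMRA/BHQ-2 THF abasic-site duplex (50 nM) by 0.75 nM APE1, after 15 min compound preincubation, measured as fluorescence increase over three 60 s reads. Values normalized to buffer, DMSO and NSC13755 control wells.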
# BLM helicase inh – qHTS Assay for Inhibitors of Bloom's syndrome helicase (BLM); recombinant BLM DNA unwinding, fluorescence dequenching; Potency, µM (highest dose often 56.1 µM), for the others: at the highest dose activity change, negative = inhibition, actives largely listed as inhibitors; actives 0.2% (n = 350,000); AID 2528, 2010;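 also: plate controls were vehicle for no effect and no enzyme for full effect; nearly all actives have a fitted effect of over 35% in size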
# TDP1 block – qHTS Assay for Inhibitors of Tyrosyl-DNA Phosphodiesterase (TDP1); Tyrosyl-DNA phosphodiesterase 1 (Homo sapiens), Q9NUW8; recombinant TDP1, AlphaScreen DNA substrate cleavage; Potency, µM (doses to about 130 µM), inactives show at the top dose activity change, negative = inhibition, hits mostly inhibitors; actives 0.28% (n = 350,000); AID 485290, 2010; also: nearly all actives have a fitted effect of over 40% in size
#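 E. coli-derived human Tdp1, 1 nM final. Cpd preinc 15 min RT; substrate 15 nM final, 5 min RT; AS bead mix 10 ug/ml final, 10 min RT. Signal loss = tyrosine-FITC cleavage. No-enzyme wells = max signal.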
# RECQ1 inh-1 – qHTS Assay for Inhibitors of RecQ-Like Dna Helicase 1 (RECQ1) | Potency, µM (series often up to 57.3 µM), inactives show at the top dose activity, negative = inhibition, most hits filed as inhibitors | actives 0.54% (n = 240,000) | RECQ1 DNA unwinding, red fluorescence kinetic read;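 also: plate controls were vehicle for no effect and no enzyme for full effect; nearly all actives have a fitted effect of over 30% in size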
#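 RECQ1T1 50 nM; forked duplex (20 bp + 30-nt ss tails) 200 nM, ATP 2 mM final; pH 8.0, 2 mM MgCl2, 2.5 ug/ml poly(dI-dC); 15 min compound preincubation; discontinuous kinetic read over 2 h at RT.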
# Tb PGK inh – qHTS Assay to Find Inhibitors of Phosphoglycerate Kinase; PGK/GAPDH coupled, Kinase-Glo luminescence, 60 min; Potency, µM (highest dose often 57.5 µM), for the others: at the top dose activity change, negative = inhibition, most hits filed as inhibitors; actives 0.043% (n = 380,000); also: nearly all actives have a fitted effect of over 60% in size
# Target sequence (P07378 whole entry, looked up): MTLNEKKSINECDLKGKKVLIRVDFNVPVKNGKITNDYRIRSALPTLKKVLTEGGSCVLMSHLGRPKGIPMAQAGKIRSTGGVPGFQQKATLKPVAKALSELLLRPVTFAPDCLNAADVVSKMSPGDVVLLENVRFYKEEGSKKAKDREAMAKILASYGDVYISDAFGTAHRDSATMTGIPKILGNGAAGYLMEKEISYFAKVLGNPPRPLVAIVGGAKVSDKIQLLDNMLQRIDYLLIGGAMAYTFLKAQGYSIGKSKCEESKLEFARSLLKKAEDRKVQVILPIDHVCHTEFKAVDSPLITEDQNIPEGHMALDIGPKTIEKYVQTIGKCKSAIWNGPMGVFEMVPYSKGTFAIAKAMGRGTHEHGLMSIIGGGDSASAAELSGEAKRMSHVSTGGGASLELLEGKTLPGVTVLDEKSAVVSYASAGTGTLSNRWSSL
#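 Luminescent ATP detection (Kinase-Glo Plus) follows a 60-minute room-temperature incubation, with wells lacking PGK as controls. Buffer: 100 mM TEA (pH 7.6), 5 mM MgCl2, 0.01% Tween-20. Coupling enzyme GAPDH (100 nM final) supplies unstable 1,3-BPG in-well.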
# GLS inhibitor – qHTS for Inhibitors of Glutaminase (GLS); Potency, µM (top dose mostly 45.5 µM), for inactives: at the highest dose activity change, negative = inhibition, usual class: inhibitors; Glutaminase kidney isoform, mitochondrial (Homo sapiens), O94925; GLS enzymatic activity, qHTS titration; actives 0.21% (n = 410,000)
#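 hKGA in 45 mM KH2PO4 (pH 8.2), 0.02% Tween-20 with compound, then 1mM L-Glutamine (stock as added) plus glutamate oxidase/HRP/Amplex red coupling mix. Fluorescence read initially and after 30 min at RT; signal change reflects glutamate formation.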
# RECQ1 conf – Confirmation qHTS Assay for Inhibitors of RecQ-Like Dna Helicase 1 (RECQ1) | shares compounds with RECQ1 inh-1 | RECQ1 helicase DNA unwinding, fluorescence | Potency, µM (series often up to 229 µM), for the others: top-dose activity change, negative = inhibition, hits mostly inhibitors | actives 28% (n = 610); also: nearly all actives have a fitted effect of over 45% in size
# ADP FP counter – Counterscreen for RECQ1 Inhibitors: ADP Fluorescence Polarization Displacement Assay. actives 27% (n = 530). shares compounds with RECQ1 inh-1. Potency, µM (titrated, usually from 228 µM), for the others: top-dose activity change, negative = inhibition, usual class: inhibitors. ADP fluorescence polarization displacement counterscreen; also: nearly all actives have a fitted effect of over 45% in size
# RECQ1 inh-2 – Confirmation qHTS Assay for Inhibitors of RecQ-Like Dna Helicase 1 (RECQ1) - Round 2 Cherry Picks; shares compounds with RECQ1 inh-1; recombinant RECQ1 DNA unwinding, red fluorescence; Potency, µM (top dose mostly 119 µM), without a hit: at the top dose activity, negative = inhibition, usual class: inhibitors; actives 15% (n = 1,100); AID 504841, 2011; also: nearly all actives have a fitted effect of over 50% in size
# An asterisk follows results filed as active; i = inactive; ? = inconclusive; . = not tested or not shown; [ ] = dose if it differs, or a comment. A selection: hits, their analogues and other compounds. The true share with any hit is near 0.85%. Calls follow the shape of the dose curve; as a rule, active = well fitted curve in the direction sought with a large enough effect; inconclusive = small, poorly fitted or top-dose-only effect, or another doubt; inactive = no such curve, though single readings can be large; an effect the other way counts as inactive or inconclusive. Unless noted, % is scaled to controls: 0 for no effect and ±100 for the full control effect; potency is read from the fitted curve at half-maximal effect.
SMILES,APEX1 inh,BLM helicase inh,TDP1 block,RECQ1 inh-1,Tb PGK inh,GLS inhibitor,RECQ1 inh-2,others
Cc1cccc(N2CCN(C(=O)c3ccccc3NC(=O)C3CC=CCC3C(=O)O)CC2)c1 (configuration not stated),-4.4%,-1.1%,3.5%,i,-2.5%,26.7%,.,RECQ1 conf=11.7%;ADP FP counter=-5.9%
CC[C@H](C)[C@H](NC(=O)[C@H](N)Cc1ccc(O)cc1)C(=O)N[C@@H](CC(N)=O)C(=O)N[C@@H](CC(C)C)C(=O)N[C@H](C(=O)N[C@@H](C(=O)N[C@@H](CCCN=C(N)N)C(=O)N[C@@H](CCC(N)=O)C(=O)N[C@@H](CCCN=C(N)N)C(=O)N[C@H](Cc1ccc(O)cc1)C(N)=O)[C@@H](C)O)[C@@H](C)CC,2.5%,4.3%,6.9%,-12.8%,.,.,.,
C=CCn1c(NC(=O)c2ccc(Br)o2)c(S(=O)(=O)c2ccccc2)c2nc3ccccc3nc21,?,?,3.8%,?,.,32.3%,-12.7%,
CC1(C)C2CCC1(C)C(NC(=O)COC(=O)c1ccc(S(C)(=O)=O)c([N+](=O)[O-])c1)C2 (configuration not stated),.,.,0.3%,.,.,.,.,
CCCC[C@@H](C)/C=C(C)/C=C(\C)C(=O)NC1=C[C@@](O)(/C=C/C=C/C=C/C(=O)NC2=C(O)CCC2=O)[C@@H]2O[C@@H]2C1=O,?,?,-1.6%,?,.,.,.,
CCN(CC)C(=O)CSc1nc2ccc(NC(=O)CSc3nccn3C)cc2s1,-0.1%,-12.4%,3.3%,20µM*,-1.5%[11.5 µM],-12.1%,-13.1%,RECQ1 conf=?;ADP FP counter=?
O=C(Cc1ccccc1)Nc1ccccc1Sc1ccccc1,6.9%,-13.5%,0.0%,-0.8%,1.8%,-9.2%,.,
COc1ccc2c(c1)Oc1ncn(CCN3CCOCC3)c(=N)c1C2c1ccc(OC)c(OC)c1 (configuration not stated),.,.,1.9%,.,.,.,.,
CCc1cc(=O)oc2cc(C)c(CN3CCCCC3)c(O)c12,22.4µM*,17.8µM*,.,10µM*,-11.4%,17.7%,-14.8%,RECQ1 conf=?;ADP FP counter=63.1µM*
Cc1csc(NC(=O)CSc2nnc(-c3ccc(S(=O)(=O)N4CCCC4)cc3)o2)n1,0.3%,0.8%,5.2%,-0.8%,1.5%,11.9%,.,RECQ1 conf=8.0%;ADP FP counter=11.4%
COCCN1C(=O)C(=O)/C(=C(/O)c2ccc(S(=O)(=O)N3CCOCC3)cc2)C1c1ccc(C(C)C)cc1 (configuration not stated),-2.7%,-1.3%,0.0%,-3.5%,.,.,.,
Cc1cc(C)c2nc(-c3ccccn3)cc(C(=O)Nc3ccc(S(=O)(=O)Nc4cc(C)on4)cc3)c2c1,?,?,1.9%,25.1µM*,-13.0%,-7.3%,?,
C(=N\Nc1nc(-c2ccccc2)cs1)/c1cccnc1,20.9%,-8.4%,5.3%,-21.4%,i,-6.3%,.,
COc1ccc(C2C3=C(N=CN(CCN4CCOCC4)C3N)Oc3ccccc32)cc1OC (configuration not stated),.,.,2.6%,.,.,.,.,
O=C(O)c1ccc2c(c1)C(=O)N(c1cccc(C(=O)/C=C/c3ccccc3)c1)C2=O,23.0%,-11.0%,-1.2%,6.31µM*,-11.4%,7.4%,?,RECQ1 conf=?;ADP FP counter=2.9%[91.9 µM]
CCCCNC(=O)COC(=O)c1c2c(nc3ccccc13)CCC2,-20.4%,?,-14.9%,.,-9.1%,136.4%,.,
O=C(CSc1nnc2n(C3CCCC3)c(=O)c3ccccc3n12)N1CCCCCC1,-2.4%,-0.9%,4.8%,i,i,1.1%,.,
COc1ccc(CN(Cc2ccccc2)C(=O)CN2CCN(C)CC2)cc1COc1ccc(NC(C)=O)cc1,.,.,-8.3%,.,.,.,.,
NCCC[C@@H](CC(=O)N[C@@H]1CCNC[C@H]1C(=O)N[C@H](CC(=O)N[C@@H](CCC(=O)O)CC(=O)O)Cc1ccccc1)NC(=O)C[C@H](CO)NC(=O)[C@@H]1CCCC[C@H]1N,-1.7%,-13.5%,3.1%,-0.4%,.,.,.,
Cc1nc2oc3ccccc3c(=O)c2cc1C(=O)O,19.8%,-1.4%,.,.,-13.8%,-12.9%,.,
Cc1cccc(C(=O)Nc2ccc(C(=O)/C=C/c3cccnc3)cc2)c1,3.3%,-14.8%,2.3%,1.12µM*,-11.5%,-1.1%,?,RECQ1 conf=-7.8%[114 µM]
O=C(NS(=O)(=O)c1ccc(F)cc1)O[C@@H]1C(=O)c2cc(Br)ccc2O[C@H]1c1ccc2c(c1)OCO2,19.8%,1.8%,9.3%,-4.3%,.,.,.,
CCn1c(CSc2nnc(-c3ccncc3)n2C)nc2cc(C(=O)O)ccc21,-9.8%,-5.8%,-2.5%,14.1µM*,3.8%,0.0%,79.4µM*,RECQ1 conf=39.8µM*;ADP FP counter=7.08µM*
COc1ccc([C@H]2[C@H](c3ccccc3)C(=O)N2Cc2ccccc2)cc1COc1ccc(NC(C)=O)cc1,.,.,0.3%,.,.,.,.,
CC[C@H](C)[C@H](NC(=O)[C@H](Cc1ccc(O)cc1)NC(=O)[C@H](Cc1cnc[nH]1)NC(=O)[C@H](CCCNC(=N)N)NC(=O)[C@H](CC(C)C)NC(=O)[C@H](C)NC(=O)[C@H](CO)NC(=O)[C@H](Cc1ccc(O)cc1)NC(=O)[C@H](Cc1ccc(O)cc1)NC(=O)[C@H](CCCNC(=N)N)NC(=O)[C@H](C)NC(=O)[C@H](CCSC)NC(=O)[C@H](CC(=O)O)NC(=O)[C@H](CCC(=O)O)NC(=O)[C@H](C)NC(=O)[C@@H]1CCCN1)C(=O)N[C@@H](CC(N)=O)C(=O)N[C@@H](CC(C)C)C(=O)N[C@H](C(=O)N[C@H](C(=O)N[C@@H](CCCNC(=N)N)C(=O)N[C@@H](CCC(N)=O)C(=O)N[C@@H](CCCNC(=N)N)C(=O)N[C@@H](Cc1ccc(O)cc1)C(N)=O)[C@@H](C)O)[C@@H](C)CC,3.8%,4.2%,12.1%,-3.8%,.,.,.,
COc1ccc(C)cc1NC(=O)COC(=O)Cc1ccc(-c2ccccc2)cc1,0.9%,-12.4%,0.0%,?,-9.7%,2.3%,-6.9%,
Cc1ccc(NC(=O)c2ccccc2NS(=O)(=O)c2ccc(Cl)s2)cc1,15.9%,-5.8%,5.6%,39.8µM*,-2.1%,0.7%,-17.9%,
O=C(OCc1nnc(-c2ccccc2)o1)c1ccc(S(=O)(=O)NCc2ccco2)cc1,?,-12.5%,-3.4%,39.8µM*,-0.3%,-7.5%,?,
CO/N=C1/CC2(CC3CC(C/C=C(/C)CC(C)/C=C\C=C4\COC5C(O)C(C)=CC(C(=O)O3)C45O)O2)OC(/C(C)=C/C(C)C)C1C (configuration not stated),.,.,.,.,.,-2.3%,.,
O=C(Cn1ncc(Cl)c(Cl)c1=O)N1CCN(Cc2ccccc2)CC1,8.5%,-18.3%,3.6%,31.6µM*,-11.4%,-4.2%,-14.2%,

# High-throughput results from PubChem.
